Compound activity deposited in PubChem by several laboratories.
Shown are actives, neighbours in structure and some others; about 27% of the full set was active somewhere.
sEH activator: soluble epoxide hydrolase (human) activation | activation, % at 2 µM | P34913 | purified human sEH enzymatic activity, activator screen | actives 0.04% (n = 91,000) | AID 717; in the data active = activation above about 37%
sEH inhibitor: soluble epoxide hydrolase (human) inhibition | P34913 | recombinant human sEH enzymatic activity assay | AID 707 | actives 0.34% (n = 91,000) | inhibition, % at 2 µM; in the data active = inhibition above about 80%
CYP2C19 activ: cytochrome P450 2C19 (human) activation; P33261; recombinant CYP2C19, luciferin-H EGE luminescence; active compounds read high; 0 = fully inhibited enzyme, 1 = untreated enzyme; activation factor at 5 µM; 96,000 tested, under 10 active; AID 1025;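 active = activation factor of at least 2 at 5 µM in the primary screen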;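 note: 0 = wells with 2.5 mM tranylcypromine and 1 = vehicle-only wells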
Target sequence (P33261 whole entry, looked up): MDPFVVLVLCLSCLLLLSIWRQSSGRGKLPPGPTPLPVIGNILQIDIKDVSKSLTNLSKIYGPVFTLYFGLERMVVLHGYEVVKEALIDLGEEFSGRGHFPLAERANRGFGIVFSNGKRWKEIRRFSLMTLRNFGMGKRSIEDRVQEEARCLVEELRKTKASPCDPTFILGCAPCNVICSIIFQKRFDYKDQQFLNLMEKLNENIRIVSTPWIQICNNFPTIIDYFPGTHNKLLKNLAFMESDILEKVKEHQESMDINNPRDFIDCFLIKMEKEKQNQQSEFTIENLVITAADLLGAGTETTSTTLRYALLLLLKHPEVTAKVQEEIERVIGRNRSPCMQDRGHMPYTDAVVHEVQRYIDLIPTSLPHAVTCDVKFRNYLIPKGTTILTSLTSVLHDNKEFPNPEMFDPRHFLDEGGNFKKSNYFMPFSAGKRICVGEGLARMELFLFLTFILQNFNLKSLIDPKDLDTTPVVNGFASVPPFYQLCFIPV
CYP2C9 activ: increases human cytochrome P450 2C9 activity. P11712. actives 1.4% (n = 96,000). activation factor at 5 µM. recombinant CYP2C9, luciferin-H conversion, luminescence; active compounds read high; factor 1 = untreated enzyme, 0 = blocked;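 active = activation factor of 2 or more for CYP2C9 at a 5 µM dose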;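 note: 0 = sulfaphenazole-blocked wells and 1 = vehicle-only wells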
CYP2C9 inh: inhibitors of human CYP2C9 | P11712 | inhibition, % at 5 µM | CYP2C9 Supersomes, luciferin-H conversion, luminescence | actives 20% (n = 96,000) | AID 777;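 active = blocking of liver enzyme CYP2C9 beyond about 50% at 5 µM, limit read from the data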
CYP2C19 inh: inhibitors of human CYP2C19; P33261; CYP2C19 Supersomes, luciferin-H EGE luminescence, 30 min; inhibition, % at 5 µM; actives 21% (n = 96,000); AID 778;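 active = CYP2C19 inhibition above a set limit at 5 µM in the primary screen, cut at about 50% in these data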;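 note: plate controls were negative control wells for no effect and 2.5 mM tranylcypromine positive control for full effect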
The depositor's hits bear a star; / = not tested or not shown.

SMILES | sEH activator | sEH inhibitor | CYP2C19 activ | CYP2C9 activ | CYP2C9 inh | CYP2C19 inh
O=C(CCCn1c(=O)[nH]c2cc(Cl)ccc2c1=O)NCCCN1CCCC1 | -9 | 11 | 0.9 | 0.3 | 69* | 8
COc1ccc(C(=O)CSc2nc(SC)ns2)cc1OC | 20 | -24 | 0.4 | 1 | -2 | 62*
COc1ccc(N(CC(=O)N2CCc3ccccc3C2)S(C)(=O)=O)cc1OC | -7 | 6 | 0.8 | 1.1 | -6 | 16
COc1ccc(CNC(=O)c2ccc(NC(=O)CC3SC(N4CCCC4)=NC3=O)cc2)cc1 (stereo unspecified) | -61 | 60 | 0.9 | 1 | -2 | 13
COc1ccc(NC(=O)CSc2nc(C)cs2)cc1OC | 20 | -20 | 0.5 | 0.6 | 43 | 47
CC1CCCC(C)N1c1nnc(NC(=O)c2cc(-c3ccc(Br)cc3)on2)s1 (stereo unspecified) | / | / | 0.5 | 0.3 | 74* | 52*
O=C(Nc1nnc(SCc2ccccc2)s1)c1cc2c(s1)CCCC2 | -22 | 23 | 0.8 | 0.6 | 38 | 22
c1ccc(-c2csc3ncnc(NCCCN4CCOCC4)c23)cc1 | -2 | 4 | / | / | / | /
Cc1cccc2c1N(CCCOc1ccccc1)C(=O)C2=O | 17 | -14 | 0.4 | 0.6 | 43 | 62*
O=C(Nc1cccn(Cc2c(Cl)cccc2Cl)c1=O)c1ccc(Cl)cc1Cl | -5 | 8 | 0.3 | 0.4 | 56* | 65*
CN=C(NC#N)SCC(=O)c1ccc(Cl)cc1Cl | 8 | -6 | 0.2 | 0 | 96* | 82*
Cc1cn(C(=O)c2ccccc2)c(=S)n1-c1ccc(Br)cc1 | 2 | 2 | / | / | / | /
Cc1cc(NC(=O)C2C3C(=O)N(CC4CCCO4)C(C(=O)NCc4ccccc4)C34C=CC2(C)O4)no1 (stereo unspecified) | -1 | 2 | / | / | / | /
COc1cccc(COc2cc3ccccc3nc2C)c1 | -20 | 20 | 0.6 | 0.2 | 78* | 43
CC1/C(=C\c2ccc(Cl)cc2)C(=O)C2CC1C2(C)C (stereo unspecified) | 0 | -1 | 0.2 | 0.4 | 65* | 77*
Cc1ccc(-n2c(SCC(=O)Nc3ccc4c(c3)OCCO4)nnc2-c2ccco2)cc1 | -8 | 10 | 0.6 | 1 | -3 | 38
c1ccc(-c2nc3c(ccc4ccccc43)[nH]2)nc1 | 4 | -1 | / | / | / | /
Cc1cc(OCC(=O)N(C)C)c2c(-c3ccccc3)cc(=O)oc2c1 | / | / | 0.8 | 0.4 | 64* | 16
CCOC(=O)C1CCN(Cc2cnc(Oc3ccc(OC)cc3)s2)CC1 | 4 | -2 | 0.9 | 0.9 | 12 | 8
O=C(CN1CCCCC1)Nc1cc(Cl)ccc1Cl | -5 | 3 | 0.4 | 2.2* | -118 | 63*
Cc1occc1C(=O)Nc1ccc2c(c1)OCCO2 | 1 | 2 | 0.2 | 0.5 | 47 | 81*
CCN(CC)C(=O)CSc1nc(O)cc(=O)n1CC | -7 | 7 | 1 | 1 | 0 | -3
COc1ccc(OC2C(=O)N(c3ccc(F)cc3)C2c2ccc(OC)c(OC)c2)cc1 (stereo unspecified) | -1 | 4 | 1 | 0.9 | 7 | 3
CSc1ccc(CNc2ccc(C)c(C)c2)cc1 | -7 | 10 | 0 | 1 | 0 | 98*
N#CCCN1CCN(C(=S)c2ccc(-c3ccc(Cl)c(Cl)c3)o2)CC1 | -11 | 9 | 0.5 | 0.4 | 61* | 47
SMILES | sEH activator | sEH inhibitor | CYP2C19 activ | CYP2C9 activ | CYP2C9 inh | CYP2C19 inh
O=[N+]([O-])c1cc(/C=N/O)ccc1SCc1ccccc1 | 3 | -4 | 0.8 | 0.7 | 26 | 20
O=C(N/N=C\c1cn(-c2ccccc2)nc1-c1ccccc1)c1ccc(Br)o1 | -8 | 9 | 0.7 | 0.4 | 57* | 28
Cc1sc(/N=C/c2ccccc2O)c(C#N)c1C | 10 | -13 | 0.7 | 1 | 1 | 27
CCS(=O)(=O)N1CCCC(C(=O)NC2CCC(C)CC2)C1 (stereo unspecified) | -45 | 46 | 0.7 | 1 | 1 | 27
CCN(CC)c1ccc(C(=O)OCc2cc(=O)oc3cc(O)ccc23)cc1 | -3 | 4 | 0.1 | 2* | -100 | 94*
Cc1ccc(N(Cc2ccco2)C(=O)c2cccc(S(=O)(=O)N(C)C)c2)cc1 | 14 | -11 | 0.6 | 0.7 | 28 | 40
Cc1cc(C(=O)CN2C(=O)c3cccc(N)c3C2=O)c(C)n1Cc1cccs1 | 14 | -13 | 0.1 | 2.4* | -138 | 91*
CCOC(=O)C1C(=O)C=C(C)C(C(=O)OCC)C1c1ccc(OC)cc1 (stereo unspecified) | 10 | -13 | 0.3 | 0.8 | 17 | 73*
COCCNC(=O)CNS(=O)(=O)c1ccc2nc(C)sc2c1 | 5 | -1 | 1 | 1.1 | -5 | -5
COc1ccc(S(=O)(=O)CCC(=O)NCCc2ccc(Cl)cc2)cc1 | -14 | 16 | 0.3 | 0.3 | 71* | 71*
O=C(CN(C(=O)CCC(=O)Nc1nccs1)c1ccc(F)cc1)NCc1ccco1 | -13 | 10 | 0.3 | 0.7 | 32 | 65*
COc1ccccc1N=c1oc2c(OC)cccc2cc1C(=O)NCc1ccco1 | -17 | 17 | 0.3 | 0.4 | 62* | 66*
O=C(O)CSc1nnc(-c2cc3ccccc3o2)n1-c1ccccc1 | 3 | -9 | 1.1 | 1.1 | -9 | -11
COc1ccc(NS(=O)(=O)c2cccc(-c3nnc4n3CCCCC4)c2)cc1 | 3 | -3 | 0.6 | 0.2 | 82* | 44
Cc1cc(Nc2ccccc2)nc(-c2ccccc2O)n1 | 0 | 0 | 1.2 | 1 | 5 | -18
CS(=O)(=O)N(CCC(=O)O)Cc1ccccc1 | -4 | 4 | 1.1 | 1.2 | -16 | -12
CCN(CC)S(=O)(=O)c1ccc(NC(=O)Cn2c(=O)oc3ccccc32)cc1 | 3 | -3 | 0.8 | 0.5 | 48 | 23
O=C(Nc1ccn(Cc2c(F)c(F)cc(F)c2F)n1)c1cccc(Cn2cc([N+](=O)[O-])cn2)c1 | -41 | 42 | 0.3 | 0.2 | 82* | 73*
COC(=O)c1ccccc1NC(=O)c1ccc(COc2cc(C)cc(C)c2)o1 | 19 | -16 | 1.1 | 1.3 | -25 | -15
COc1cc2nc(CN3CCN(c4ncc(C(F)(F)F)cc4Cl)CC3)[nH]c(=O)c2cc1OC | / | / | 0.8 | 0.9 | 15 | 15
O=C(NC1CCCC1)C(c1ccccc1)N(C(=O)c1ccco1)C1CCCC1 (stereo unspecified) | 2 | -4 | / | / | / | /
CC(C)OC(=O)c1c(NC(=O)c2cnn3c2NC(c2ccccc2)CC3C(F)F)sc2c1CCCC2 (stereo unspecified) | 13 | -12 | 1 | 1.1 | -9 | -2
Cc1ccc(C(=O)Oc2ccccc2N2C(=O)C3CCC(C)CC3C2=O)cc1 (stereo unspecified) | 5 | -2 | 0.5 | 0.4 | 58* | 54*
Cc1onc(-c2ccccc2)c1C(=O)NCc1cccs1 | 0 | -2 | 0.6 | 0.7 | 35 | 35
Cc1cc(C)n2nc(SCN3C(=O)c4ccccc4C3=O)nc2n1 | / | / | 0.2 | 1.1 | -7 | 83*
